# Measurements reported in PubChem BioAssay (NCATS).
# Inconclusive results are not listed. Activity calls are given as the source filed them. Unless noted, calls follow the shape of the dose curve; as a rule, active = well fitted curve in the direction sought with a large enough effect; inconclusive = small, poorly fitted or top-dose-only effect, or another doubt; inactive = no such curve, though single readings can be large; an effect the other way counts as inactive or inconclusive.
# Tests used:
# [1] = AP1 Signaling Pathway (AID 357; active = well fitted curve in either direction with a large enough effect, not every such curve was filed as active; also: % is scaled to controls: 0 for no effect and ±100 for the full control effect); conditions: ME-180 AP-1-bla reporter, EGF-induced, beta-lactamase ratio, 5 h; at 7.69 µM (top of the series) unless noted
# In short: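 AP-1-bla ME-180 cells with beta-lactamase reporter under AP-1 response element, stimulated with EC50 EGF; compounds titrated, 5 hours at 37 degrees Celsius. CCF4 read at 460/530 nm ratio; positive and negative modulators judged by AC50.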
# [2] = molecular target: Cytochrome P450 1A2 (Homo sapiens) (UniProt P05177); assay: p450-cyp1a2 (AID 410; calls by dose curve; also: potency is read from the fitted curve at half-maximal effect)
# Sequence of Cytochrome P450 1A2 (Homo sapiens) (P05177 whole entry, looked up): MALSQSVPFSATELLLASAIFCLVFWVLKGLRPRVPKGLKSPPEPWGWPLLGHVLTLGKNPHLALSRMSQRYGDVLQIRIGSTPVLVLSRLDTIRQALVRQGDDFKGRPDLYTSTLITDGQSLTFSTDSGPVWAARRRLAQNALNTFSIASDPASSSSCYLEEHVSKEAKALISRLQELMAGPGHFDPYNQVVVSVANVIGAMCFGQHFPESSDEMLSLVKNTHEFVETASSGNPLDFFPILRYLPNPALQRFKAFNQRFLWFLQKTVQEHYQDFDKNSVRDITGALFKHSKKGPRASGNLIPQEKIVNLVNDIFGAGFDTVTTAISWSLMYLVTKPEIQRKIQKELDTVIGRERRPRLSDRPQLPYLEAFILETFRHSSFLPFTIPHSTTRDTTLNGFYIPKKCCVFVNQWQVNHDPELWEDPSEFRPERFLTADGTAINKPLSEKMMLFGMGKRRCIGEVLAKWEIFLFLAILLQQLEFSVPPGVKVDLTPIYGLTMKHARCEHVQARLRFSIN
# In short: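 Human CYP1A2 (20nM) demethylated Luciferin-ME at its Km (100uM) in 100mM KPO4. After 10 min compound preincubation, NADPH regeneration ran the reaction 60 min at room temperature. Luciferin was read by luminescence, normalized to 57 uM furafylline.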
# [3] = NFAT Signaling Pathway (AID 444; active = well fitted curve in either direction with a large enough effect, not every such curve was filed as active;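 also: carbachol stimulus at about its EC50 of 1 µM final; % is scaled to controls: 0 for no effect and ±100 for the full control effect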); conditions: Jurkat NFAT-bla M1, carbachol, beta-lactamase ratio, 5 h; at 7.69 µM (top of the series) unless noted
# In short: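 Jurkat cells with NFAT-driven β-lactamase reporter and co-expressed M1 receptor, stimulated with carbachol (final 1 uM, ~EC50), compound titration, 5 h at 37 °C. CCF4 loaded 1 h at RT; 460/530 nm ratio gave %activity and AC50.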
# [4] = Stat Signaling Pathway (AID 446; active = well fitted curve in either direction with a large enough effect, not every such curve was filed as active;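 also: ME-180 cervical cancer cells given 40 pM IL-6 alongside compound; SIE-controlled beta-lactamase reporter measured as 460/530 nm FRET emission ratio; % is scaled to controls: 0 for no effect and ±100 for the full control effect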); conditions: ME-180 SIE beta-lactamase reporter, IL-6 stimulated, 5 h; at 7.69 µM (top of the series) unless noted
# In short: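 ME-180 cells carrying a SIE-driven beta-lactamase reporter are stimulated with 40 pM IL-6 for 5 h at 37C in the presence of compound. The 460/530 nm FRET substrate ratio is read after 2.5 h at RT. Data are normalised to 300 pM IL-6 and to 125 nM JAK inhibitor controls.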
# [5] = molecular target: Glucocorticoid receptor (Homo sapiens) (UniProt P04150); assay: GR-EFC Redistribution (AID 451; calls by dose curve; also: potency is read from the fitted curve at half-maximal effect); conditions: CHO-K1 GR-EFC translocation, beta-gal luminescence, 2 h
# Sequence of Glucocorticoid receptor (Homo sapiens) (P04150 whole entry, looked up, the tested form may be a part): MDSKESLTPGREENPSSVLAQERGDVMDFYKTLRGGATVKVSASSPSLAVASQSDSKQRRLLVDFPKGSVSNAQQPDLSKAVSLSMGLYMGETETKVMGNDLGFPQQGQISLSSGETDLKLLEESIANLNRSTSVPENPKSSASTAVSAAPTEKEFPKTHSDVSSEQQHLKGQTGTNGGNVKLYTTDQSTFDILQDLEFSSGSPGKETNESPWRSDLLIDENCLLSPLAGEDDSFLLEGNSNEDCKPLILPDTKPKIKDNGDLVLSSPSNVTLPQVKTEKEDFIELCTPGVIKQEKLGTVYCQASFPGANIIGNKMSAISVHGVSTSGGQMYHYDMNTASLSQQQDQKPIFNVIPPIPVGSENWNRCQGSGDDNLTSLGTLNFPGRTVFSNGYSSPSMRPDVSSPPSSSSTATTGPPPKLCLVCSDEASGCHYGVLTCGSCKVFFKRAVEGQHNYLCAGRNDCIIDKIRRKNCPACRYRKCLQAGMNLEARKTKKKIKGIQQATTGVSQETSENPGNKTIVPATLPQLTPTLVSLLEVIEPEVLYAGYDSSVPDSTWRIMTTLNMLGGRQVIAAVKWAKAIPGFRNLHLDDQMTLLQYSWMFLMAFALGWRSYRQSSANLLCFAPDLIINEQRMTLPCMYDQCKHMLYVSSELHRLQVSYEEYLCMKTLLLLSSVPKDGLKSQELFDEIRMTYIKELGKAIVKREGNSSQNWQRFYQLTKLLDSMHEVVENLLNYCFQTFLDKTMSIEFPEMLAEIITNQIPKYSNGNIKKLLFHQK
# In short: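 CHO-K1 cells expressing nuclear EA and GR-ED fragments of b-gal; compounds titrated up to 46 uM final, 2 h at 37 C. GR nuclear translocation read as complemented b-gal luminescence after 1 h RT detection.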
# [6] = molecular target: Mitogen-activated protein kinase 10 (Mus musculus) (UniProt Q61831); assay: JNK3 AlphaScreen Assay (AID 530; active = well fitted curve in either direction with a large enough effect, not every such curve was filed as active;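 also: kinase came from lysate of stimulated human HepG2 cells; signal reports phosphorylation of biotinylated GST-cJun 1-79 at Ser73 with 10 µM ATP; % is scaled to controls: 0 for no effect and ±100 for the full control effect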)
# In short: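 qHTS format: compounds tested as titrations against IL-1beta/TNF-alpha-activated HepG2 lysate JNK3 with biotin-GST-cJun substrate and 10 uM ATP at room temperature. Loss of anti-phospho-cJun AlphaScreen signal indicates inhibition.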
# [7] = molecular target: Cytochrome P450 3A4 (Homo sapiens) (UniProt P08684); assay: qHTS Assay for Activators of Cytochrome P450 3A4 (AID 885); also: nearly all actives have a fitted effect of over 65% in size
# Sequence of Cytochrome P450 3A4 (Homo sapiens) (P08684 whole entry, looked up): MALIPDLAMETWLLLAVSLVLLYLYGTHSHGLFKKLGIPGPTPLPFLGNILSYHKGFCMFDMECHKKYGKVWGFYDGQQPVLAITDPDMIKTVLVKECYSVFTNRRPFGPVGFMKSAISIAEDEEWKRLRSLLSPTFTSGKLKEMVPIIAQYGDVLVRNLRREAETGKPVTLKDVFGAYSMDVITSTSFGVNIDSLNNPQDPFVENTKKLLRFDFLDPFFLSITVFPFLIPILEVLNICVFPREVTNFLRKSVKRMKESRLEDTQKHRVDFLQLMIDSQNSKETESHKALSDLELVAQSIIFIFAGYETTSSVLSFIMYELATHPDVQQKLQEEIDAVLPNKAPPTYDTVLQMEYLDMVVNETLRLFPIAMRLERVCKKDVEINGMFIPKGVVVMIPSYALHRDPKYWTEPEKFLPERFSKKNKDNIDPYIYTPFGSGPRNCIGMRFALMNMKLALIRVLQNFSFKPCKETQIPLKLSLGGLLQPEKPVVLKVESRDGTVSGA
# In short: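 Human CYP3A4 (20 nM) with Luciferin-PPXE at 25 uM (its KM) in 200 mM KPO4; 10 min compound preincubation, then NADPH regeneration and 60 min reaction at RT. Luciferin read by luminescence; normalized to 57 uM ketoconazole full inhibition.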
# [8] = molecular target: Cytochrome P450 2C19 (Homo sapiens) (UniProt P33261); assay: qHTS Assay for Inhibitors and Substrates of Cytochrome P450 2C19 (AID 899); also: potency is read from the fitted curve at half-maximal effect; nearly all actives have a fitted effect of over 60% in size
# Sequence of Cytochrome P450 2C19 (Homo sapiens) (P33261 whole entry, looked up): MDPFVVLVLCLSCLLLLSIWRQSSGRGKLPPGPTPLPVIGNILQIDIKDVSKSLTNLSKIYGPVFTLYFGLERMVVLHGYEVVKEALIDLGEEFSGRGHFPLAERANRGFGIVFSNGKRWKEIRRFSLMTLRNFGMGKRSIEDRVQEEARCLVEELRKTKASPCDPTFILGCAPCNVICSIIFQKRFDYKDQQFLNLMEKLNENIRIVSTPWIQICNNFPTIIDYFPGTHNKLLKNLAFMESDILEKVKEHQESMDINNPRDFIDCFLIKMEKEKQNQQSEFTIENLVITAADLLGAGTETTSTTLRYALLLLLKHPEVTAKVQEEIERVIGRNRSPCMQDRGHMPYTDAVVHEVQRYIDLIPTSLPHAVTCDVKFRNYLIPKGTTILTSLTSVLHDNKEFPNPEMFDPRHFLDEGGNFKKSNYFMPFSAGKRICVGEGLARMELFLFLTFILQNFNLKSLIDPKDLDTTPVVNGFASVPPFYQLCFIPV
# In short: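 5 nM human CYP2C19 with 10uM Luciferin-H EGE (at KM) in 50mM KPO4, compound preincubated 10 min at 37C, then NADPH regeneration for 60 min at 37C. Luciferin read by luminescence after detection reagent; normalized to 57uM ketoconazole as full inhibition.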
# [9] = qHTS Assay for Lipid Storage Modulators (AID 1519; calls by dose curve); conditions: Drosophila S3 cells, BODIPY lipid droplet/cell ratio, laser cytometry, cells loaded with oleic acid; for activity change, negative = inhibition: at 57.5 µM (top of the series)
# In short: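 Cells seeded at 5,000 per well were treated with compounds over a concentration series and loaded with oleic acid (400 uM, as added). Lipid droplet fluorescence (488 nm excitation, 500-530 nm channel) was read by laser-scanning cytometry and normalized to 20 uM Triacsin C.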
# [10] = molecular target: Dual specificity protein kinase CLK4 (Homo sapiens) (UniProt Q9HAZ1); assay: qHTS Assay for Inhibitors of CDC-like Kinase 4 (Kinase-Glo Assay) (AID 1770); also: nearly all actives have a fitted effect of over 65% in size; also: potency is read from the fitted curve at half-maximal effect
# Sequence of Dual specificity protein kinase CLK4 (Homo sapiens) (Q9HAZ1 whole entry, looked up): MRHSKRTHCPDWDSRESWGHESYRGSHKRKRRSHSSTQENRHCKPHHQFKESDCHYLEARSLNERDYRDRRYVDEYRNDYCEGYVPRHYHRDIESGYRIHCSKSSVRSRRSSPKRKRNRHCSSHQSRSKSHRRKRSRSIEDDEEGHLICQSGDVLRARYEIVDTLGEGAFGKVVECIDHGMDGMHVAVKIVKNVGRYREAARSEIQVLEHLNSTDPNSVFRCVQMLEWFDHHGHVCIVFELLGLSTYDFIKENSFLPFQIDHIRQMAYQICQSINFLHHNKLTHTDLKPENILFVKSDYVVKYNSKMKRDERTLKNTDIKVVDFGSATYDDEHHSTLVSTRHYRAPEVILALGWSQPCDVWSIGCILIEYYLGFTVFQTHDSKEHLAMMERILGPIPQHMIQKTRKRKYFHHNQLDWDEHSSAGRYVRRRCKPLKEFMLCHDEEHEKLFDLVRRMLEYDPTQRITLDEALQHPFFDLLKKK
# In short: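 Luminescent ATP-depletion read-out (Kinase-Glo) after 4.5 h room-temperature reaction of Clk4 (25 nM final) with RS peptide (100 uM) and ATP (1 uM), pH 7.5 Tris buffer with MgCl2 and DTT.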
# [11] = molecular target: Dual specificity protein kinase CLK4 (Homo sapiens) (UniProt Q9HAZ1); assay: qHTS Assay for Inhibitors of CDC-like Kinase 4 (ADP-Glo Assay) (AID 1771); also: nearly all actives have a fitted effect of over 70% in size; also: potency is read from the fitted curve at half-maximal effect
# In short: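 Clk4 (25 nM) was incubated 1 hr at room temperature with 100 uM RS repeat peptide and 1 uM ATP in buffer with 2 mM MgCl2, 0.5 mM EGTA, 2.5 mM DTT. ADP formed was quantified by ADP-Glo luminescence.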
# [12] = molecular target: Ubiquitin carboxyl-terminal hydrolase 1 (Homo sapiens) (UniProt O94782); assay: Inhibitors of USP1/UAF1: Pilot qHTS (AID 504865);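 also: rhodamine fluorescence freed from ubiquitin-rhodamine substrate followed over time; top concentration of the series differs between compounds; % is scaled to controls: 0 for no effect and ±100 for the full control effect; nearly all actives have a fitted effect of over 35% in size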
# Sequence of Ubiquitin carboxyl-terminal hydrolase 1 (Homo sapiens) (O94782 whole entry, looked up): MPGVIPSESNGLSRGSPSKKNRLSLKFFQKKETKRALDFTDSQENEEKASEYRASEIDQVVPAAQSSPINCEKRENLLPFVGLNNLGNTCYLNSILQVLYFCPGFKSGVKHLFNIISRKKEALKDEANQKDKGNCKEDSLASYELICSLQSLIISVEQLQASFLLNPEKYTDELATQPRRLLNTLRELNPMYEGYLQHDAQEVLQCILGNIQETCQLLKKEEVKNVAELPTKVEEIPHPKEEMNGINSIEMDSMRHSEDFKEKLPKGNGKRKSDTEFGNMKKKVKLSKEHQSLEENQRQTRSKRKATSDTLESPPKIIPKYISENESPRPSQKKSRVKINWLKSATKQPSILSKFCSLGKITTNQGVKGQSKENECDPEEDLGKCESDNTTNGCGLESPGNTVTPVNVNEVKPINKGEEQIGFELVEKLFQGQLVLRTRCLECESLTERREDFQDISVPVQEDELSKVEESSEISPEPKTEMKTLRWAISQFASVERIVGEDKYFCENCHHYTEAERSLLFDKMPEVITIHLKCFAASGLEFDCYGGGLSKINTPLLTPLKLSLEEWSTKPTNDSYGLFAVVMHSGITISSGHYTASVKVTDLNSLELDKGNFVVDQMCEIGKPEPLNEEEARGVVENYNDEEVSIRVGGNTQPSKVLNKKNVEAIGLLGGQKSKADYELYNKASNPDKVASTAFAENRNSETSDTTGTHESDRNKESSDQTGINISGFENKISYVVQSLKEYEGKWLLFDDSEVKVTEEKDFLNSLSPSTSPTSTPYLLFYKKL
# In short: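 Deubiquitinase activity followed as kinetic rhodamine fluorescence release from 150 nM Ub-Rho. 1 nM USP1/UAF1 with compound, after 15 min room-temperature preincubation, in HEPES pH 7.8 buffer containing TCEP, EDTA, BSA and Tween-20.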
# [13] = molecular target: Glucocorticoid receptor (Homo sapiens) (UniProt P04150); assay: GR-GFP Redistribution (AID 450;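 active = compounds whose dose series gives a full or clear partial fitted curve of increased nuclear translocation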; also: potency is read from the fitted curve at half-maximal effect); conditions: U2OS GR-GFP nuclear translocation, laser cytometry, 2 h
# [14] = molecular target: 3',5'-cyclic-AMP phosphodiesterase 4B (Homo sapiens) (UniProt Q07343); assay: qHTS Assay for Inhibitors of PDE-IV (AID 607; active = well fitted activation curve with a large enough effect in the main read-out, with a control signal flat, not every such curve was filed as active; also: % of control where 0% means no effect)
# Sequence of 3',5'-cyclic-AMP phosphodiesterase 4B (Homo sapiens) (Q07343 whole entry, looked up): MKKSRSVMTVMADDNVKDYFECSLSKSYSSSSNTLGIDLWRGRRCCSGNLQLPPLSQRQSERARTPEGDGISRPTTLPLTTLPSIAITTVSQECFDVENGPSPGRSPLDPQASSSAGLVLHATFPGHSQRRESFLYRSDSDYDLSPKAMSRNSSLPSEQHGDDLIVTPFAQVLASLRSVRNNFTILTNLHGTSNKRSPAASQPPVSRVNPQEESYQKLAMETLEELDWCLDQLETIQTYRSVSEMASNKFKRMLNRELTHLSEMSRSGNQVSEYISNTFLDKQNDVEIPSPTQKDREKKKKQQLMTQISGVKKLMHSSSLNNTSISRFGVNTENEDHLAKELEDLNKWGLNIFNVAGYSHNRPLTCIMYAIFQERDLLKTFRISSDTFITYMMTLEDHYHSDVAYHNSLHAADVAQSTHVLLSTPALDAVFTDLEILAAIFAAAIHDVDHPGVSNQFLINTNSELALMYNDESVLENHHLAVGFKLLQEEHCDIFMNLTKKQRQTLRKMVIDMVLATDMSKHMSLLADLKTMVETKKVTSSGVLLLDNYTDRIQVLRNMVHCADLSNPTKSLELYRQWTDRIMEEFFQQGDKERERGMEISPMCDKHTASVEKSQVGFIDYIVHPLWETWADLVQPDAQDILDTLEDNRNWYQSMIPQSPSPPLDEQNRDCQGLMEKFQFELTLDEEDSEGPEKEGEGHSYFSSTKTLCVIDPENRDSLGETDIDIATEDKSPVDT
# In short: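 HEK293 ACTOne cells with CNG channel (1000/well), endogenous PDE4; membrane potential dye, compounds up to 22.9 uM final. Fluorescence Ex 535/Em 590; RO 20-1724 (100 uM final) as reference.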
# [15] = qHTS Assay for Identification of Small Molecule Agonists for Hypoxia Response Element Signaling Pathway (AID 914; active = well fitted activation curve with a large enough effect in the signal ratio, with a control signal flat, not every such curve was filed as active; the % refers to the signal ratio; also: potency is read from the fitted curve at half-maximal effect); conditions: ME-180 (cervical carcinoma) HRE-bla reporter, beta-lactamase ratio, CoCl2, 17 h; activation: stronger effect = higher value
# In short: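 HRE-bla ME-180 cells, overnight plating in Opti-MEM with 0.5% dialyzed FBS; cpd titration + EC50 CoCl2, 17 h, 37 degrees Celsius; CCF4 2.5 h RT; 460/530 nm ratio; AC50.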
# [16] = molecular target: Dual specificity protein kinase CLK4 (Homo sapiens) (UniProt Q9HAZ1); assay: qHTS Assay for Inhibitors of CDC-like Kinase 4 (ADP-FP Assay) (AID 1795);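 also: recombinant human CLK4 phosphorylating RS repeat peptide at 1 µM ATP; % is scaled to controls: 0 for no effect and ±100 for the full control effect; nearly all actives have a fitted effect of over 60% in size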
# In short: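 Kinase activity was measured as ADP production using Transcreener orange tracer (4 nM) and ADP antibody (1 ug/mL) fluorescence polarization, with ADP calculated from a calibration curve. The 1 h reaction contained 6.25 nM Clk4, 1 uM ATP and 100 uM RS peptide at pH 7.5 with Mg2+.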
# [17] = molecular target: Lysosomal acid glucosylceramidase (Homo sapiens) (UniProt P04062); assay: Glucocerebrosidase-p2 (AID 348; in the data active = potency below about 10 µM; also: potency is read from the fitted curve at half-maximal effect); conditions: purified GBA, blue fluorogenic substrate, 40 min
# Sequence of Lysosomal acid glucosylceramidase (Homo sapiens) (P04062 whole entry, looked up): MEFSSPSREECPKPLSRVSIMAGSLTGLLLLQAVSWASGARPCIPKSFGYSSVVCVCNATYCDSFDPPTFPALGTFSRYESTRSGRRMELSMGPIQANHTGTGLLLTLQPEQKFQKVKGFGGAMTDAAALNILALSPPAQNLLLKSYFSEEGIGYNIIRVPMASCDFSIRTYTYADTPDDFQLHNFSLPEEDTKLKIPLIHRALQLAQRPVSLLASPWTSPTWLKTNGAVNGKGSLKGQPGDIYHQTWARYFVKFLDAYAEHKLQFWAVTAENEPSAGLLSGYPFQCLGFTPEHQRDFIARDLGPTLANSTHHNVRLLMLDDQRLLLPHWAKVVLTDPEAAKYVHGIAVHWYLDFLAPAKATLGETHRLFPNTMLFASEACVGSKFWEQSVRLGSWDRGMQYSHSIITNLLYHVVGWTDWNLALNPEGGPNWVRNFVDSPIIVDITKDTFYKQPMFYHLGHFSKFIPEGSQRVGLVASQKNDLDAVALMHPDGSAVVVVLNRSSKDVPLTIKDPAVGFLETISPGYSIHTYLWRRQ
# In short: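 Compounds titrated from 0.6 nM upwards against 0.2 nM enzyme in pH 5.9 citric acid/KH2PO4, taurocholate, tween-20; blue fluorogenic substrate 80 uM, 40 min room temperature, stopped and read Ex 365/Em 440 for AC50.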
# [18] = molecular target: Cytochrome P450 3A4 (Homo sapiens) (UniProt P08684); assay: qHTS Assay for Inhibitors and Substrates of Cytochrome P450 3A4 (AID 884); also: potency is read from the fitted curve at half-maximal effect; nearly all actives have a fitted effect of over 50% in size
# In short: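 20 nM human CYP3A4 with 25 uM Luciferin-PPXE (at KM) in 200 mM KPO4, preincubated 10 min with compound; NADPH regeneration started a 60 min RT reaction. Luciferin detected by luminescence, normalized to 57 uM ketoconazole as full inhibition.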
# [19] = measured here: cell count channel max response
# [20] = measured here: lipid channel max response
SMILES,"activity change, negative = inhibition [1]",Potency [2],"activity change, negative = inhibition [3]","activity, negative = inhibition [4]",Potency [5],Potency [6],Potency [7],Potency [8],"activity change, negative = inhibition [9]","max response [9, 19] [%]","max response [9, 20] [%]",Potency [10],Potency [11],Potency [12],Potency [13],Potency [14],Potency [15],Potency [16],Potency [17],Potency [18]
COCCNc1ncnc2ccc(-c3ccccc3C(F)(F)F)cc12,15.6% (inactive),1.58 µM (active),18.9% (inactive),-11.6% (inactive),> 46 µM (inactive),inactive,inactive,6.31 µM (active),-1.49% (inactive),-4.06,-5.73,25.1 µM (active),31.6 µM (active),inactive,–,–,–,–,–,–
COc1ccc(-n2c(=O)c(-c3cn(C)c4ccccc34)nc3cnc(N4CCNCC4)nc32)cc1,26.2% (inactive),15.8 µM (active),–,–,> 46 µM (inactive),–,inactive,–,7.55% (inactive),16.8,26.4,inactive,inactive,inactive,> 9.22 µM (inactive),inactive,3.16 µM (active),inactive,–,–
Clc1ccccc1-c1cncnc1NCCN1CCOCC1,–,–,–,7.26% (inactive),> 46 µM (inactive),inactive,–,–,1.35% (inactive),18.6,20.3,inactive,inactive,inactive,> 46 µM (inactive),inactive,3.16 µM (active),inactive,> 11.4 µM (inactive),–
COc1ccc(CNc2ccnc(-c3ccccc3CN(C)C)n2)c(OC)c1,5.22% (inactive),15.8 µM (active),-25.3% (inactive),9.04% (inactive),> 46 µM (inactive),inactive,inactive,–,3.1% (inactive),26.9,28.6,inactive,inactive,inactive,> 46 µM (inactive),–,–,inactive,–,5.01 µM (active)
COc1cccc(Cn2c(=O)c(-c3ccc(F)cc3)nc3cnc(N4CCNCC4)nc32)c1,–,25.1 µM (active),–,–,> 46 µM (inactive),–,inactive,–,-5.11% (inactive),2.95,0.893,inactive,inactive,–,> 9.22 µM (inactive),inactive,–,–,> 11.4 µM (inactive),–
COc1ccccc1-c1ccc2ncnc(NCCNC(C)=O)c2c1,11.9% (inactive),5.01 µM (active),3.1% (inactive),-8.48% (inactive),> 46 µM (inactive),inactive,inactive,–,1.76% (inactive),-6.93,-7.23,11.2 µM (active),15.8 µM (active),inactive,> 46 µM (inactive),inactive,–,–,> 11.4 µM (inactive),–
